# High-throughput results from PubChem BioAssay.
# Hits are enriched below; roughly 3.3% of the tested compounds scored in any of these assays.
# Smad3 FoxH1 inh: Smad3 (human) transcription factor binding inhibition; P84022; TR-FRET Smad3/Dy647-FoxH1 peptide binding, europium anti-His; inhibition, % at 25 µM; actives 0.29% (n = 88,000); AID 630;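 active = compounds that reduce the energy-transfer binding signal between the protein and its labelled peptide by more than half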;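 also: 0% = Smad3 plus labelled peptide maximal FRET and 100% = peptide-only background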
# FAK blocker: FAK (human) kinase inhibition; biochemical FAK kinase activity assay; inhibition, %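 (tested at 7 µM)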; actives 0.84% (n = 97,000); Q05397; AID 727; in the data active = inhibition above about 19%;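 also: 0% = DMSO and 100% = reference compound high control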
# Candida biofilm: kills Candida albicans biofilms; C. albicans biofilm + clotrimazole, Alamar Blue; inhibition, % at 6 µM; actives 0.14% (n = 85,000);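 active = inhibition above 20%; inactive = inhibition below 20%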;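 also: preformed 24 hr biofilms exposed to compound for 48 hr; 0% = biofilm without compound and 100% = blank killed by clotrimazole plus chlorhexidine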
# ERb coact inh: blocks coactivator binding to human estrogen receptor beta. Q92731. TR-FRET ER-beta LBD / SRC1-Cy5 peptide binding; receptor agonist-loaded with 1 µM estradiol. inhibition, % at 25.6 µM. actives 1.3% (n = 86,000). AID 633;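 active = compounds whose percent inhibition of the receptor-coactivator binding signal exceeds about 50% in the single-dose screen, limit read from the data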;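 also: 0% = receptor plus peptide wells without compound and 100% = peptide-only wells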
# Target sequence (Q92731 whole entry, looked up, the tested form may be a part): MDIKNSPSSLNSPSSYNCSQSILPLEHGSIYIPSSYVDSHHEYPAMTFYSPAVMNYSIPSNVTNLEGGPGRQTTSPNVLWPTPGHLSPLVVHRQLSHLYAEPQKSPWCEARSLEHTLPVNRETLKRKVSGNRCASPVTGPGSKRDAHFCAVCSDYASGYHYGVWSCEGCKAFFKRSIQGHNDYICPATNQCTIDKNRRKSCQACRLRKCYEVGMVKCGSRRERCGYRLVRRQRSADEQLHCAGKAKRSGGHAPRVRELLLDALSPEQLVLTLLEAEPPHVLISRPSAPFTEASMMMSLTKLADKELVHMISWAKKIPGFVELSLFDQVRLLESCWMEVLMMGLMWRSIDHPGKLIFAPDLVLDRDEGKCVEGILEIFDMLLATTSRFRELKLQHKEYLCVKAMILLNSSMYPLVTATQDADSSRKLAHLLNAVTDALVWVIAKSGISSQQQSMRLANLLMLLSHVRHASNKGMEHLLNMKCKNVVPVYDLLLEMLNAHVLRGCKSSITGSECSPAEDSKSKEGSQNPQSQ
# ERa coact pot: enhances coactivator binding to human estrogen receptor alpha; TR-FRET ERalpha-LBD/SRC-Cy5 coactivator binding, 2 h; 100 = basal binding, no effect; actives 1.3% (n = 86,000); P03372; coactivator binding (% of control), % at 25.6 µM; AID 639; in the data active = activity above about 200%;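 also: binding measured in presence of low estradiol as agonist stimulus; 0% = peptide alone without receptor and 100% = receptor with peptide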
# ERa SRC1 inh: blocks coactivator binding to human estrogen receptor alpha; AID 629; actives 1.7% (n = 86,000); P03372; inhibition, % at 25.6 µM; TR-FRET ER-alpha LBD / SRC-1 peptide, estradiol-bound; in the data active = inhibition above about 50%;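 also: 0% = receptor plus peptide control and 100% = peptide only without receptor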
# Starred values were filed as active, the others as inactive; i = inactive; x = no result given; [ ] = dose if it differs, or a comment.
SMILES,Smad3 FoxH1 inh,FAK blocker,Candida biofilm,ERb coact inh,ERa coact pot,ERa SRC1 inh
CSC(=[SH+])[N-]N=C(c1ccccn1)c1ccccn1.[Cu][Br],8,x,x,x,x,x
CCCNC(=O)N1CCN(S(=O)(=O)c2ccc(C)c(C)c2)CC1,2,0,20*,-13,113,-3
NC(N)=NC(N)=Nc1ccccc1 (tested in a mixture with another compound),60*,x,x,x,x,x
O=C(Nc1ccc(-c2nc3ncccc3o2)cc1)c1ccc(Br)o1,-88,15,-6,-10,269*[fluorescence artefact?],41
N#Cc1ccc(NC(=O)c2cc3cc4c5c(c3oc2=N)CCCN5CCC4)cc1,11,x,10,49,71,64*
C=CCn1c(COc2ccccc2F)nnc1SCC(=O)NC(=O)NCc1ccco1,-2,x,4,54*,98,67*[fluorescence artefact?]
CN1/C(=C\C(=O)COC(=O)Cn2nnc(-c3ccccc3)n2)C(C)(C)c2ccccc21,-15,-1,4,-3,292*,-3
O=c1[nH]c2ccc(Cl)cc2c(O)c1-c1ccccc1,x,-5,x,x,x,x
COc1ccc(-c2nnc(SCC(=O)c3ccc[nH]3)o2)cc1,x,2,x,x,x,x
CCCCOC(=O)C1CCCC(C(=O)OCCCC)N1 (centres undefined),x,3,x,x,x,x
O=CNc1ncn[nH]1,-7,x,x,x,x,x
CC1=C(C(=O)Nc2ccccc2)C(c2ccc(C)cc2)N=C(Nc2nc3ccccc3o2)N1 (centres undefined),x,-4,x,x,x,x
O=c1c2c3nc4ccccc4nc3n(/N=C/c3ccco3)c2ncn1CCC1=CCCCC1,12,x,1,40,85,66*[fluorescence artefact?]
CN(CC(=O)O)Cc1c(O)c(Cl)cc(Cl)c1Cl,33,x,x,x,x,x
O=S(=O)(Cc1ccccc1)N1CCC(c2nc(-c3cccs3)no2)CC1,-10,-4,8,21,123,33
CN1CCC[C@H]1c1cccnc1.O=C(O)c1ccccc1O.O=C([OH2+])c1ccccc1O.O=C([OH2+])c1ccccc1O.[Mn+2],-10,x,x,x,x,x
CCCCC(NC(C)=O)c1nc2ccccc2n1CCCC (centres undefined),0,x,9,2,104,-7
CCOc1ccc(C(=O)CCN2CCCCC2)cc1,16,x,2,59*,92,-2
O=C(NCCN1CCCCCC1)c1ccc(N2CCCC2=O)cc1,-3,2,3,22,155,55*[fluorescence artefact?]
Cc1c(C)n(C(=O)CSc2nc3ccccc3[nH]2)c2ccccc12,0,3,1,21,17,55*[fluorescence artefact?]
CCN(CC)S(=O)(=O)c1ccc(C(=O)NCc2ccc(C)cc2)cc1,-10,-3,2,62*,105,-8
CCc1c(C)sc(NC(=O)c2cc(-c3ccc(OC)c(OC)c3)on2)c1C#N,-66,0,10,23,60,2
CC[N+]1(C)CCC(=C2c3ccccc3CC(=O)c3sccc32)CC1 (centres undefined),4,0,5,-7,88,-5
COc1ccc(C2CC(c3c(-c4ccccc4)c4cc(Cl)ccc4[nH]c3=O)=NN2S(C)(=O)=O)cc1OC (centres undefined),-26,-2,7,43,131,69*
N#Cc1cc2c(nc1SC1CCCCC1O)CCCC2 (centres undefined),93*,0,-4,-14,100,-6
SMILES,Smad3 FoxH1 inh,FAK blocker,Candida biofilm,ERb coact inh,ERa coact pot,ERa SRC1 inh
CCOC(=O)c1sc(Nc2ccccc2)nc1C,7,12,3,4,97,-5
CC(C)[C@@H](C(=O)O)N1C(=O)c2ccccc2C1=O,-3,x,x,x,x,x
COc1ccc(-c2csc3ncnc(NCCN4CCOCC4)c23)cc1,1,4,-5,8,96,8
Nc1nc(SC/C=C/C2CCCCC2)c2[nH]cnc2n1,-5,x,x,x,x,x
CCN1CCC(O)([C@H](C(=O)O)c2ccccc2)CC1,-14,x,x,x,x,x
Cc1cc(NC(=O)c2c(F)cccc2Cl)n(-c2nc3ccccc3[nH]2)n1,-7,0,4,52*,105,2
Cc1[nH]nc(SCC(=O)N2CCCCC2)c1[N+](=O)[O-],5,0,1,-4,691*[fluorescence artefact?],-7
COCCNC(=O)C(c1ccc(C)o1)N(C(=O)c1snc(C(N)=O)c1N)c1ccc(C)cc1 (centres undefined),4,14,9,-2,84,2
C=CCn1c(COc2ccc(Cl)cc2)nnc1SCC(=O)N/N=C/c1ccccc1,x,-3,x,x,x,x
CC1=C2C(CCS2(=O)=O)CC2(C1)C(=O)OC(C)(C)OC2=O (centres undefined),7,-3,9,17,84,2
COC(=O)c1sccc1NC(=O)CSc1ccccc1NS(=O)(=O)c1ccc(Br)cc1,x,3,x,x,x,x
COC(=O)c1cc2c(=O)n3ccccc3nc2n(Cc2cccnc2)c1=N,11,7,7,6,105,-9
O=C(CSc1ncnc2c1oc1ccccc12)NC1CCCCC1,42,-4,13,51*[fluorescence artefact?],289*[fluorescence artefact?],56*[fluorescence artefact?]
FC(F)(F)c1cc(-c2ccco2)nc(NCCc2ccccc2)n1,3,2,1,-2,95,-4
Cc1cc(NC(=O)c2c(F)cccc2F)n(-c2nc3ccccc3[nH]2)n1,-1,0,8,8,136,32
CCOC(=O)c1cc2sc(C)cc2n1CC(=O)NCCc1ccccc1,-209,-2,3,-10,932*[fluorescence artefact?],-41
NC(N)=NCCCC(=O)O,-18,x,x,x,x,x
CC(C)(C)OC(=O)N1CCN(c2ccc(NC(=O)Cn3nnc(-c4ccccc4)n3)cc2)CC1,9,13,4,50*,44,31
CCN1CNC(=S)N(c2cccc(C)c2C)C1,96*,-3,6,-6,104,-17
Cc1csc(C(C#N)C(=O)c2ccncc2)n1 (centres undefined),8,x,5,63*,65,32
CCCNC(=O)N1CCN(S(=O)(=O)c2ccc(C)cc2)CC1,10,2,9,-3,139,-6
O=C(O)C/C(=C/c1ccccc1)C(=O)O,-6,x,x,x,x,x
COC(=O)c1cc2sc(Cl)cc2n1CC(=O)NCCC(C)C,i,-2,9,0,226*[fluorescence artefact?],-4
C=CCNC(=O)c1onc(CSc2ccc(F)cc2)c1C(=O)NCCOC,x,3,x,x,x,x
COc1nc(Cl)nc(Cl)c1Cl (tested in a mixture with another compound),83*,x,x,x,x,x
Cc1ccnc(NC(=O)c2ccc(N3C(=O)CCC3=O)cc2)c1,-10,13,-1,22,224*,21
CC(=O)OC1CC(C)(C)N(OC(=O)c2ccccc2)C(C)(C)C1,-12,x,-3,-3,103,-5
CC1=C(C#N)C(Nc2ccc(C)cn2)(C(F)(F)F)C(=O)N1 (centres undefined),6,-1,2,12,228*[fluorescence artefact?],5
